Key:
[1] = molecular target: Platelet-derived growth factor receptor beta (Homo sapiens) (UniProt P09619); settings: at 1 µM;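 note: each value is a mean percent inhibition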
[2] = molecular target: Tyrosine-protein kinase FRK (Homo sapiens) (UniProt P42685); settings: at 0.1 µM
[3] = molecular target: Tyrosine-protein kinase FRK (Homo sapiens) (UniProt P42685); settings: at 1 µM
[4] = molecular target: Protein-tyrosine kinase 2-beta (Homo sapiens) (UniProt Q14289); settings: at 0.1 µM
[5] = molecular target: Protein-tyrosine kinase 2-beta (Homo sapiens) (UniProt Q14289); settings: at 1 µM
[6] = molecular target: Proto-oncogene tyrosine-protein kinase receptor Ret (Homo sapiens) (UniProt P07949); settings: at 0.1 µM
Chain of Proto-oncogene tyrosine-protein kinase receptor Ret (Homo sapiens) (P07949 whole entry): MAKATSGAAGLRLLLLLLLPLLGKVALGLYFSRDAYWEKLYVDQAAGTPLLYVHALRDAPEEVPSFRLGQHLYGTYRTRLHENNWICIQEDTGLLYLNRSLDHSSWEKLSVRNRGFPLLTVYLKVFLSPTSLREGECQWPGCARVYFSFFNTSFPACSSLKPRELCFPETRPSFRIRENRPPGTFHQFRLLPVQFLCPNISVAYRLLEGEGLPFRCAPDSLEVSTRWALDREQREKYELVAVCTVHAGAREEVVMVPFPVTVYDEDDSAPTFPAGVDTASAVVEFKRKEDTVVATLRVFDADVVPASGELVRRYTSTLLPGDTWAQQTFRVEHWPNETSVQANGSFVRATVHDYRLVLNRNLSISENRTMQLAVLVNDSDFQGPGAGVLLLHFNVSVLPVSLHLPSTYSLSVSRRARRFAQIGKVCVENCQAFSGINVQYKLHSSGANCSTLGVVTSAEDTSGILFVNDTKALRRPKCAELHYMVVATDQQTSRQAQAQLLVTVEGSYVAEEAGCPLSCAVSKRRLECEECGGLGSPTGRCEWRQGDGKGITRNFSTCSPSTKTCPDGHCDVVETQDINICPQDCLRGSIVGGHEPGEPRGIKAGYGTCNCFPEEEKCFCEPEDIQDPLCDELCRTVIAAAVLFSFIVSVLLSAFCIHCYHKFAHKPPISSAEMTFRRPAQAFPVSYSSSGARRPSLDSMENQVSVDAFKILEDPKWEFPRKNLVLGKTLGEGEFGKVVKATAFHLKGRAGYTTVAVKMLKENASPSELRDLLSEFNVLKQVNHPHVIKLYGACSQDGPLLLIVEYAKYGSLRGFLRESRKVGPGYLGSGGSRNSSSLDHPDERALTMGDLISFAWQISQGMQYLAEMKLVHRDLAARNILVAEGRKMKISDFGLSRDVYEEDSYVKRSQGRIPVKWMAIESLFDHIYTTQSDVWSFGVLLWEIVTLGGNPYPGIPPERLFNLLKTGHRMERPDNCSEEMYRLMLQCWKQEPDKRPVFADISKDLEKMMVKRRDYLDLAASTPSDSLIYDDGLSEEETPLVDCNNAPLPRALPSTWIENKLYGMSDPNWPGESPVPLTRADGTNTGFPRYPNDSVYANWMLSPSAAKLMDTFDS

[7] = molecular target: Proto-oncogene tyrosine-protein kinase receptor Ret (Homo sapiens) (UniProt P07949); settings: at 1 µM
[8] = test system: Proto-oncogene tyrosine-protein kinase receptor Ret (Homo sapiens), P07949 [V804L]; settings: at 0.1 µM
Chain of Proto-oncogene tyrosine-protein kinase receptor Ret (Homo sapiens), P07949 [V804L] (P07949 whole entry V804L): as the sequence (P07949 whole entry) above, with V804L counted along it

[9] = test system: Proto-oncogene tyrosine-protein kinase receptor Ret (Homo sapiens), P07949 [V804L]; settings: at 1 µM
[10] = test system: Proto-oncogene tyrosine-protein kinase receptor Ret (Homo sapiens), P07949 [Y791F]; settings: at 0.1 µM
Chain of Proto-oncogene tyrosine-protein kinase receptor Ret (Homo sapiens), P07949 [Y791F] (P07949 whole entry Y791F): as the sequence (P07949 whole entry) above, with Y791F counted along it

[11] = test system: Proto-oncogene tyrosine-protein kinase receptor Ret (Homo sapiens), P07949 [Y791F]; settings: at 1 µM
[12] = molecular target: Macrophage-stimulating protein receptor (Homo sapiens) (UniProt Q04912); settings: at 1 µM
[13] = molecular target: Proto-oncogene tyrosine-protein kinase ROS (Homo sapiens) (UniProt P08922); settings: at 0.1 µM
Chain of Proto-oncogene tyrosine-protein kinase ROS (Homo sapiens) (P08922 whole entry): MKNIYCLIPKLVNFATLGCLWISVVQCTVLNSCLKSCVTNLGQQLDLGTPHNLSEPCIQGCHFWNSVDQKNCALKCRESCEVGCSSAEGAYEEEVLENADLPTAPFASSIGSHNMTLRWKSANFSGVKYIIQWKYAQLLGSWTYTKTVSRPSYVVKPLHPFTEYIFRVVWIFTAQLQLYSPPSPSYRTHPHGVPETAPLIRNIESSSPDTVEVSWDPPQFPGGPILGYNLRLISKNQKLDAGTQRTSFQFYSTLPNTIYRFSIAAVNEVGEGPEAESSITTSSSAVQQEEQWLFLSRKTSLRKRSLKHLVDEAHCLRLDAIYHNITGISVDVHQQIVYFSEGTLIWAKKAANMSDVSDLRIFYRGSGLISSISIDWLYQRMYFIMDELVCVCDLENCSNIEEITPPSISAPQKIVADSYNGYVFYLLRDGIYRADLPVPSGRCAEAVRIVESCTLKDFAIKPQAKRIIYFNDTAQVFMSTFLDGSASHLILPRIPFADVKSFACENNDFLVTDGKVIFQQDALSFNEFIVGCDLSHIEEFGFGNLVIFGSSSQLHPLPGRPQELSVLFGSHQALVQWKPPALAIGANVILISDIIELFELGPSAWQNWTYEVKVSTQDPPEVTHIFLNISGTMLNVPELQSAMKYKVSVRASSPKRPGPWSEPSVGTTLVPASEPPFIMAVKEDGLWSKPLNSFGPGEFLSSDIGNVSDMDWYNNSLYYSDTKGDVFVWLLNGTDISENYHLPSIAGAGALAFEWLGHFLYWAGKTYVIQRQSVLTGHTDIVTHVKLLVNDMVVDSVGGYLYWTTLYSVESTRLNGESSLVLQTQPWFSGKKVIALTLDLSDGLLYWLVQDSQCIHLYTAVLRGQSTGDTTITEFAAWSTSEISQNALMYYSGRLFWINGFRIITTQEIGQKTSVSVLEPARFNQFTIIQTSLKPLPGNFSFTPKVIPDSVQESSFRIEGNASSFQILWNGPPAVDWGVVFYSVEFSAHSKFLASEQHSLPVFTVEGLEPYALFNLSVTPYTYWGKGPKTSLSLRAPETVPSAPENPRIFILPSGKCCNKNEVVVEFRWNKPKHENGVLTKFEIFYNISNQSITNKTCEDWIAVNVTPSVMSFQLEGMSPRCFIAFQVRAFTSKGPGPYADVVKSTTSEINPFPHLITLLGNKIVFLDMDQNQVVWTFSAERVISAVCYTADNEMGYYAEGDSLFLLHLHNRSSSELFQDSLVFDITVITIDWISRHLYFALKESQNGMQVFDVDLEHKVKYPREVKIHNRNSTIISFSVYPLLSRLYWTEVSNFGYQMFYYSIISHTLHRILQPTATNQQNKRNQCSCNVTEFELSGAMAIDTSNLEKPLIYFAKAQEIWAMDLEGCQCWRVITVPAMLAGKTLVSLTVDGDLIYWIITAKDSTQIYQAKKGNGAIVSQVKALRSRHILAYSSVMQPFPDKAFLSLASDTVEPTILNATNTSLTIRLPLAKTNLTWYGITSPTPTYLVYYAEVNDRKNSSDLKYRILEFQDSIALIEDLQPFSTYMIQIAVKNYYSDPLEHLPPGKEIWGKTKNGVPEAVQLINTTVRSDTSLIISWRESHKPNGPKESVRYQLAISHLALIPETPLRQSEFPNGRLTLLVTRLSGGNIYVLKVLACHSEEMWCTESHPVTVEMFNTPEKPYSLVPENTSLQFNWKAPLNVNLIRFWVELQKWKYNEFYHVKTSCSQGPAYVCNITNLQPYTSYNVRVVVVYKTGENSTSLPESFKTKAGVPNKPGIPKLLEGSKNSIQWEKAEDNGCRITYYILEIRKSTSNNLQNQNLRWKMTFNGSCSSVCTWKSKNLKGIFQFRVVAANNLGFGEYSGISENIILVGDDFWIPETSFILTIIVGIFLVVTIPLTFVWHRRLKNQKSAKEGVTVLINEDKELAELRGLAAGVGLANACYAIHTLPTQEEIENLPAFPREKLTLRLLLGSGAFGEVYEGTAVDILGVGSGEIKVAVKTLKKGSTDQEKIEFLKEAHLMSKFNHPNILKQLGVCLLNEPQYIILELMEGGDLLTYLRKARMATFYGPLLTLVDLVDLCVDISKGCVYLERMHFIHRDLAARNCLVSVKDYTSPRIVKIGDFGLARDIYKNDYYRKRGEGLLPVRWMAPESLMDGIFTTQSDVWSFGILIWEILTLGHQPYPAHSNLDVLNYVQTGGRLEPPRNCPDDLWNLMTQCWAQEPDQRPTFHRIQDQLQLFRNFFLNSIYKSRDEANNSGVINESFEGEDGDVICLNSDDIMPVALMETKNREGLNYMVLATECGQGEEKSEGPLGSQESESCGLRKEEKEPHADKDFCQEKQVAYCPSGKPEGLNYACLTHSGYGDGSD

[14] = molecular target: Proto-oncogene tyrosine-protein kinase ROS (Homo sapiens) (UniProt P08922); settings: at 1 µM
[15] = molecular target: Proto-oncogene tyrosine-protein kinase Src (Homo sapiens) (UniProt P12931); settings: at 0.1 µM
[16] = molecular target: Proto-oncogene tyrosine-protein kinase Src (Homo sapiens) (UniProt P12931); settings: at 1 µM
[17] = molecular target: Tyrosine-protein kinase Srms (Homo sapiens) (UniProt Q9H3Y6); settings: at 0.1 µM
Chain of Tyrosine-protein kinase Srms (Homo sapiens) (Q9H3Y6 whole entry): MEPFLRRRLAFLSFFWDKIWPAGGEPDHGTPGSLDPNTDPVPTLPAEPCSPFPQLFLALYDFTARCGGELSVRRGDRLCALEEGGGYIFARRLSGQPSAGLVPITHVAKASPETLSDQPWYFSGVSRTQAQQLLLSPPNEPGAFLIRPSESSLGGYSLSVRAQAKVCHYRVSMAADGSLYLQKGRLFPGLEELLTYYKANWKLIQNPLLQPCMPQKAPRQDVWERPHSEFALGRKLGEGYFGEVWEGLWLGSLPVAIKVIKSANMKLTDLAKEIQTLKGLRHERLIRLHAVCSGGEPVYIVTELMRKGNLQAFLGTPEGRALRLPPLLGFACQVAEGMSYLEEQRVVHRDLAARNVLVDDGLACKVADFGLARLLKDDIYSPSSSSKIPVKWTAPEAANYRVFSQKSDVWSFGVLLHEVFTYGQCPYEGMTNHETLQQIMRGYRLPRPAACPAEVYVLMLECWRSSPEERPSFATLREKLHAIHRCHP

[18] = molecular target: Tyrosine-protein kinase Srms (Homo sapiens) (UniProt Q9H3Y6); settings: at 1 µM
[19] = molecular target: Tyrosine-protein kinase SYK (Homo sapiens) (UniProt P43405); settings: at 0.1 µM;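 note: reported percentages are mean inhibition values for SYK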
[20] = molecular target: Macrophage-stimulating protein receptor (Homo sapiens) (UniProt Q04912); settings: at 0.1 µM

Chain of Platelet-derived growth factor receptor beta (Homo sapiens) (P09619 whole entry): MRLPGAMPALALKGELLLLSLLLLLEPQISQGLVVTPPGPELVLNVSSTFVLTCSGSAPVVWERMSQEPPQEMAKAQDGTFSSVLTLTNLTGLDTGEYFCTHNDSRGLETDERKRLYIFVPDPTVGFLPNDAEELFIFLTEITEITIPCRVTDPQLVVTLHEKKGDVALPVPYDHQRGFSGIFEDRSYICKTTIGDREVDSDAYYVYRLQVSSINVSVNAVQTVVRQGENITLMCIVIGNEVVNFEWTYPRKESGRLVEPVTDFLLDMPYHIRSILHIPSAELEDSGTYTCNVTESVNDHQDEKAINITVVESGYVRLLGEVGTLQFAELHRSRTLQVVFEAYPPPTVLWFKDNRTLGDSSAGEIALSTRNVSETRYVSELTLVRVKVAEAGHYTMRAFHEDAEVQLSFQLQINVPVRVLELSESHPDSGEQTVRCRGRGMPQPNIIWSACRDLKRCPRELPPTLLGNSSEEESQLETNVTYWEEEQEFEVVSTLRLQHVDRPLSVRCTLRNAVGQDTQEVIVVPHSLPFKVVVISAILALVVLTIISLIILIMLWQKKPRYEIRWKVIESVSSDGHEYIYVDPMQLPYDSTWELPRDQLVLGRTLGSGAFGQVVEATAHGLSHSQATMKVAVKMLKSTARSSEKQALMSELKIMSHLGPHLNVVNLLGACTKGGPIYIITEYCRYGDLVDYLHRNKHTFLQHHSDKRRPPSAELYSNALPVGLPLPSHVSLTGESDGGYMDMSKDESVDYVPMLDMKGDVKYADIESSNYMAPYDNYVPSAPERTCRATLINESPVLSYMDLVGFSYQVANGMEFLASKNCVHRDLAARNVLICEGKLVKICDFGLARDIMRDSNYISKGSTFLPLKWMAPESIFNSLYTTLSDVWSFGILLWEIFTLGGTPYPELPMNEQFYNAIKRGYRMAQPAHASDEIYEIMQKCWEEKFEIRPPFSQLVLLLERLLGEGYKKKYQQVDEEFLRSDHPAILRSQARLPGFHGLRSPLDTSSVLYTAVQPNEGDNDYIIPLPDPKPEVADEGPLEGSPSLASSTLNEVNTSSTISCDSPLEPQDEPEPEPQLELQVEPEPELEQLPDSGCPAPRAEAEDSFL

| Structure (SMILES) | inhibition [1] [%] | inhibition [2] [%] | inhibition [3] [%] | inhibition [4] [%] | inhibition [5] [%] | inhibition [6] [%] | inhibition [7] [%] | inhibition [8] [%] | inhibition [9] [%] | inhibition [10] [%] | inhibition [11] [%] | inhibition [12] [%] | inhibition [13] [%] | inhibition [14] [%] | inhibition [15] [%] | inhibition [16] [%] | inhibition [17] [%] | inhibition [18] [%] | inhibition [19] [%] | inhibition [20] [%] |
| --- | --- | --- | --- | --- | --- | --- | --- | --- | --- | --- | --- | --- | --- | --- | --- | --- | --- | --- | --- | --- |
| Fc1ccc(-c2ncn(C3CCNCC3)c2-c2ccnc(Oc3ccccc3)n2)cc1 | 5.68 | 1.48 | 1.29 | 4.92 | 6.66 | 3.19 | 7.03 | 1.33 | 5.85 | 1.85 | 4.13 | -0.69 | 2.25 | 4.83 | 1.52 | 2.45 | -0.96 | -0.16 | 2.45 |  |
| NS(=O)(=O)c1ccc(N/C=C2\C(=O)Nc3ccc4ncsc4c32)cc1 | 86.8 | 2.34 | 3.93 | 7.28 | 43.6 | 30.4 | 71.3 | 47.3 | 73.9 | 30.5 | 69 | 39.2 | 6.11 | 17 | 12.2 | 42.9 | -3.95 | -1.72 | -2.47 | 7.83 |
| NS(=O)(=O)c1ccc(-c2ccc3c(NC(=O)C4CC4)n[nH]c3c2)cc1 | 5.87 | 1.62 | 1.3 | 6.65 | 5.61 | 3 | 8.48 | 2.82 | 4.4 | 3.34 | 5.85 | 8.99 | 1.18 | 2.15 | 1.32 | 4.59 | -2.44 | -0.4 | -0.58 | 5.07 |
| CCn1c(-c2nonc2N)nc2c(C#CCN)ncc(OCCCN)c21 | 25.5 | -0.39 | -0.01 | -5.89 | 8.44 | 3.26 | 4.11 | 6.12 | 9.27 | 1.83 | 15.8 | -3.31 | 3.3 | 4.46 | -2.04 | -4.29 | 1.1 | 1.96 | 8.99 | -2.05 |
| NC(=O)c1sc(-n2cnc3cc(C(F)(F)F)ccc32)cc1OCc1ccccc1Br | 5.82 | 0.62 | -0.62 | 3.52 | -2.94 | 5.91 | 2.23 | 1.83 | 11.6 | 2.29 | 7.07 | -1.59 | 4.23 | 5.52 | 3.37 | 2.02 | 0.27 | 0.76 | 0.79 | 0.35 |
| COc1cc(C=NNc2ncnc3c2cnn3Cc2ccccc2)ccc1O | 26.4 | 0.54 | 1.85 | -6.73 | -1.9 | 7.87 | 46.3 | 1.82 | 11.1 | 7.69 | 28.4 | 12.5 | 2.7 | 16.4 | 31.2 | 76.5 | -0.22 | 4.66 | 4.57 | -1.32 |
| CCn1c(-c2nonc2N)nc2c(C#CC(C)(C)O)ncc(OC[C@@H]3CCCN3)c21 | 47.2 | -0.88 | 0.68 | 1.89 | 23 | 3.87 | 25.2 | 0.45 | 2.53 | 3 | 28.5 | -2.78 | -0.22 | 0.45 | -0.2 | -2.58 | 1.63 | 0.87 | -0.6 | 1.97 |
| COc1cc2c(cc1Nc1nc(Nc3ccsc3C(N)=O)c3cc[nH]c3n1)N(C(=O)CN(C)C)CCC2 | 33.9 | 1.91 | 8.84 | 77.8 | 95.6 | 11.9 | 14.2 | 2.29 | 13.6 | 1.79 | 7.35 | 11.5 | 82.1 | 82.1 | 8.11 | 6.64 | 5.79 | 3.93 | 10.9 | 2.97 |
| Cc1cc(-c2ccco2)cc(C)c1/C=C/c1cncc(-c2nn[nH]n2)c1 | 2.67 | -0.44 | -0.05 | 1.24 | 0 | 1.88 | 3.21 | 8.81 | 1.72 | 2.21 | 2.75 | -0.11 | 2.71 | 3.62 | 2.38 | 2.91 | 0.76 | 3.61 | 0.05 | 1.68 |
| CCn1c(-c2nonc2N)nc2c(C#CC(C)(C)O)nc(O[C@@H](CN)c3ccccc3)cc21 | 79.5 | -0.39 | 0.63 | 27 | 80.1 | 41.7 | 90 | 9.12 | 47.7 | 41.8 | 80.3 | 3.42 | 2.61 | 11.1 | 2.84 | 20.9 | 4.6 | 0.15 | 1.9 | 1.9 |
| COc1cccc(COc2cc(-n3cnc4ccccc43)sc2C(N)=O)c1 | 8.32 | 0 | 0.01 | -3.42 | -2.02 | 0.11 | 7.33 | 0.81 | 0.07 | 0.47 | 11.6 | 1.23 | 1.62 | 3.74 | -0.77 | -2.52 | -2.46 | -1.46 | -0.33 | -1.15 |
| COc1cccc(-n2ncc3c(N/N=C/c4ccncc4)ncnc32)c1 | 81.2 | 2.72 | 5.75 | 11.5 | 16.5 | 9.73 | 50.3 | 7.23 | 31.1 | 18.4 | 65.9 | 60.9 | 10.2 | 76 | 49.1 | 87.3 | 1.22 | 14.3 | -2.07 | 12.4 |
| CCn1c(-c2nonc2N)nc2c(C#CC(C)(C)O)ncc(OCC3CCNCC3)c21 | 44.6 | 1.13 | 1.21 | 9.34 | 29.7 | 6.89 | 26.3 | 6.2 | 28.5 | 5.3 | 33.5 | 7.68 | 3.89 | 5.45 | -0.03 | 8.65 | 0.75 | 1.57 | 0.62 | 0.01 |
| Nc1nonc1-c1nc2cnccc2n1C1CCCCC1 | 26.4 | 0.25 | 0.75 | -7.07 | -8.39 | 3.59 | 9.55 | 5.85 | 19.5 | 2.08 | 13.2 | -1.49 | 5.33 | 35.9 | 1.24 | -1.17 | 1.53 | 2.59 | 3.45 | 13.1 |

— ChEMBL document CHEMBL1961873, “Compounds: GSK PKIS; Assays: Nanosyn kinase panel” (2012)
